Measured values: PubChem BioAssay
Calls of active or inactive are those of the source.

Columns and labels:
[1] = optical density shifts of acrAB sulA E. coli – strain DRC41, OD650, 48 h, E. coli filamentation inducer project, primary screen (AID 1152); conditions: higher = more signal, called active from +8 up or from −8 down;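 further: E. coli MC1000 strain DRC41 lacking acrAB efflux pump and sulA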
[2] = probe aLefty1 binding on compound microarray – biochemical, small-molecule microarray, 635/667 nm fluorescence, primary screen (AID 1153); conditions: higher = more signal;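 further: score merges spot fluorescence with signal-to-noise ratio from the scanned slide images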
[3] = plasmodial surface anion channel blockers, osmotic lysis – cell-based, P. falciparum Indochina, OD700, 1 h, primary screen (AID 1154); conditions: P. falciparum Indochina infected RBC osmotic lysis, higher = more signal, called active from +8 up or from −8 down
[4] = plasmodial surface anion channel blockers, osmotic lysis – cell-based, P. falciparum Indochina, OD700, 2 h, primary screen (AID 1155);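 further: lysis reports solute entry through the parasite surface anion channel PSAC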; conditions: P. falciparum Indochina infected erythrocytes, higher = more signal, called active from +8 up or from −8 down
[5] = changes in parasitized red cell lysis, either direction – P. falciparum Indochina, OD700, 3 h, PSAC antagonist project, primary screen (AID 1156); conditions: P. falciparum-infected erythrocytes, osmotic lysis, higher = more signal, called active from +8 up or from −8 down
[6] = plasmodial surface anion channel blockers, osmotic lysis – cell-based, P. falciparum Indochina, OD700, 18 h, primary screen (AID 1157); conditions: P. falciparum Indochina infected erythrocytes, osmotic lysis OD700, 18 h; higher = more signal, called active from +8 up or from −8 down
[7] = S6 kinase pathway phospho-S6 level changes – cell-based, A549, cytoblot, luminescence, serum-stimulated, primary screen (AID 1158); conditions: 5 h, higher = more signal;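 further: serum-stimulated A549 lung adenocarcinoma cells; signal is phosphorylated S6 detected by cytoblot immunostaining with HRP secondary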
[8] = target: NADPH oxidase 2 (Homo sapiens) (UniProt P04839); experiment: compounds shifting NOX2 Amplex Red fluorescence – cell-based, HEK293-NOX2, PMA-stimulated, NOX inhibitor project, primary screen (AID 1159); conditions: 45 min, higher = more signal, called active from +8 up or from −8 down; further: test concentration not given here
[9] = target: NADPH oxidase 4 (Homo sapiens) (UniProt Q9NPH5); experiment: compounds shifting NOX4 Amplex Red fluorescence – cell-based, HEK293-NOX4, tetracycline-induced, NOX inhibitor project, primary screen (AID 1160); conditions: HEK293-NOX4, Amplex Red H2O2 fluorescence, 45 min; higher = more signal, called active from +8 up or from −8 down
[10] = target: NADPH oxidase 5 (Homo sapiens) (UniProt Q96PH1); experiment: compounds shifting NOX5 Amplex Red fluorescence – cell-based, HEK293-NOX5, NOX inhibitor project, primary screen (AID 1161); conditions: HEK293-NOX5, ionomycin, 45 min, higher = more signal
NADPH oxidase 5 (Homo sapiens), sequence (Q96PH1 whole entry, looked up): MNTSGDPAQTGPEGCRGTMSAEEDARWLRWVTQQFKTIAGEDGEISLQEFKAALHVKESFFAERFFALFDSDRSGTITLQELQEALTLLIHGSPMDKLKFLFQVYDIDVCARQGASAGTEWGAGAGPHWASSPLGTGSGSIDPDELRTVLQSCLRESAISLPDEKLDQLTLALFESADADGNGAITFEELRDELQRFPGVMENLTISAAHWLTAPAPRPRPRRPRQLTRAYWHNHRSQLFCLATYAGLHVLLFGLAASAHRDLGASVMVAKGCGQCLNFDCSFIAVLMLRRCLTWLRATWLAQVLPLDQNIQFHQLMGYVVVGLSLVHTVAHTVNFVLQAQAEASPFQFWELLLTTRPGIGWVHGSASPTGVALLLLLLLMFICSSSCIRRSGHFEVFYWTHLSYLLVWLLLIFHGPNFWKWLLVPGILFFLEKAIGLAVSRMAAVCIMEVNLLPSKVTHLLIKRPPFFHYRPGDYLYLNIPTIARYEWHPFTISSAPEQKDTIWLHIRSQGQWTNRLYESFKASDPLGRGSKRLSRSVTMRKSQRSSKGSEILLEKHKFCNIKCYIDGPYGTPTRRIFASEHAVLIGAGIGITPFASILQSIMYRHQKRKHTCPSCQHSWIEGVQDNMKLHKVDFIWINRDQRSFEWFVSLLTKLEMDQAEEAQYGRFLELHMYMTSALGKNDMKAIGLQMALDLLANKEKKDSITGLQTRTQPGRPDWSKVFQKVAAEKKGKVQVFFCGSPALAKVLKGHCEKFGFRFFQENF

NADPH oxidase 4 (Homo sapiens), sequence (Q9NPH5 whole entry, looked up): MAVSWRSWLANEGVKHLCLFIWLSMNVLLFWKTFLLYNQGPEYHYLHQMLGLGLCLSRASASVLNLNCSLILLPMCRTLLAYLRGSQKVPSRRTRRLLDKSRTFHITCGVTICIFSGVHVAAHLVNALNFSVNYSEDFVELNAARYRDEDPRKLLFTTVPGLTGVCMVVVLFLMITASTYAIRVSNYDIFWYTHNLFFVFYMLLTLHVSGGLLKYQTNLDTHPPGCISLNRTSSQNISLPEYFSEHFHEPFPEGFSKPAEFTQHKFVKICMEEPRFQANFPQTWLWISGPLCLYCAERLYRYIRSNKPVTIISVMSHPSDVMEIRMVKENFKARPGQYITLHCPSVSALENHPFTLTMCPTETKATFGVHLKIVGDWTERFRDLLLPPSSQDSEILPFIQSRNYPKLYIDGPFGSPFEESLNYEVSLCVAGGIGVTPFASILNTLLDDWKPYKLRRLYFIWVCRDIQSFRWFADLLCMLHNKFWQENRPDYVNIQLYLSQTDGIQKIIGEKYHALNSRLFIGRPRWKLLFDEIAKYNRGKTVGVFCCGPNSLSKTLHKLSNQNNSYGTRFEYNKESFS
NADPH oxidase 2 (Homo sapiens), sequence (P04839 whole entry, looked up): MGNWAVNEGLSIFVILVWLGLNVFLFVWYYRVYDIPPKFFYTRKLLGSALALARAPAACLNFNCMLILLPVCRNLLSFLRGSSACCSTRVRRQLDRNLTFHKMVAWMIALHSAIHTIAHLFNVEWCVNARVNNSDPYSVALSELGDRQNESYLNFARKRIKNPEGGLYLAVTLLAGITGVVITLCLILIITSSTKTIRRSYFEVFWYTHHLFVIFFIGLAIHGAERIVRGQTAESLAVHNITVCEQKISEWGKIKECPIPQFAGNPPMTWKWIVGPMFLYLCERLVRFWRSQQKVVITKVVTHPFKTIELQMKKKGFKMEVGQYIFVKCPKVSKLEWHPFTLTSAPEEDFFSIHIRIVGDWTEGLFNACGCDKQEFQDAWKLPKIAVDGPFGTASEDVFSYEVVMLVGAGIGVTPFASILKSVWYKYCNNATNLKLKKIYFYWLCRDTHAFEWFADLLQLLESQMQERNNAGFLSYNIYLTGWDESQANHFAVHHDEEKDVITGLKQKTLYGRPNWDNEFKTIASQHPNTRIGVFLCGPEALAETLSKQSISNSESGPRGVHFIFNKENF

Row | SMILES | z-score [1] | composite z-score [2] | z-score [3] | z-score [4] | z-score [5] | z-score [6] | z-score [7] | z-score [8] | z-score [9] | z-score [10]
1 | C=CCNC(=O)[C@H]1[C@@H]2C(=O)O[C@@H](c3ccccc3)[C@@H](c3ccccc3)N2[C@@H](c2ccc(OCCO)cc2)[C@]12C(=O)N(C(=O)OCCOC)c1ccc(C#CC3(O)CCCCCC3)cc12 | 0.838 (inactive) | 0.658 | 1.92 (inactive) | 0.742 (inactive) | 0.0102 (inactive) | 0.509 (inactive) | 0.0127 | 1.56 (inactive) | 0.972 (inactive) | 1.02
2 | COC(=O)[C@@]1(Cc2ccc(F)cc2)[C@H]2c3cc(C(=O)N(C)C)n(CCCNc4ccc(C(F)(F)F)cc4Cl)c3C[C@H]2CN1C(=O)c1ccccc1 | -1.74 (inactive) | 0.634 | 1.36 (inactive) | 0.986 (inactive) | 0.277 (inactive) | 1.33 (inactive) | -0.0991 | 0.844 (inactive) | 0.619 (inactive) | 0.897
3 | COCCOC(=O)N1C(=O)[C@@]2(c3cc(C#CCCO)ccc31)[C@H](c1ccc(O)cc1)N1[C@H](c3ccccc3)[C@H](c3ccccc3)OC(=O)[C@H]1[C@@H]2C(=O)N1CCCCCCC1 | -0.275 (inactive) | 1.6 | 0.139 (inactive) | -0.178 (inactive) | -0.599 (inactive) | 0.0501 (inactive) | -0.451 | 1.17 (inactive) | 0.131 (inactive) | 1.38
4 | COC(=O)[C@@]1(Cc2ccc(F)cc2)[C@H]2c3cc(C(=O)N(C)C)n(Cc4ccccn4)c3C[C@H]2CN1C(=O)c1ccccc1 | -1.37 (inactive) | 1.13 | 0.755 (inactive) | -0.692 (inactive) | 0.336 (inactive) | -1.68 (inactive) | 0.388 | 0.467 (inactive) | 1.2 (inactive) | -2.82
5 | [N-]=[N+]=NCc1ccccc1C[C@]1(C(=O)NCCN2CCOCC2)N=C(c2ccc(OCCCO)cc2)O[C@H]1c1ccccc1CN=[N+]=[N-] | 1.26 (inactive) | 0.453 | 20.7 (active) | 3.07 (inactive) | 0.58 (inactive) | 0.669 (inactive) | 2.75 | -4.56 (inactive) | -2.27 (inactive) | -1.27
6 | C=C(COC)/C(=C/C[C@H](OC(C)=O)c1ccccc1OCCO)c1cnc2ccccc2c1 | -0.0836 (inactive) | -0.0779 | 16.9 (active) | 2.74 (inactive) | 0.661 (inactive) | 0.799 (inactive) | -0.177 | -1.79 (inactive) | -0.0686 (inactive) | -0.854
7 | C=CCNC(=O)[C@@H]1[C@H]2C(=O)O[C@H](c3ccccc3)[C@H](c3ccccc3)N2[C@H](c2ccccc2OCCO)[C@@]12C(=O)N(C(=O)OCCOC)c1ccc(C#CCC(C(=O)OC)C(=O)OC)cc12 | 0.0535 (inactive) | 1.51 | 1.78 (inactive) | 0.931 (inactive) | 0.222 (inactive) | 0.506 (inactive) | 0.273 | 0.793 (inactive) | 0.966 (inactive) | 1.07
8 | [N-]=[N+]=NCc1ccccc1C[C@]1(C(=O)N2CCOCC2)N=C(c2ccc(OCCCO)cc2)O[C@H]1c1ccccc1 | 1.07 (inactive) | 0.208 | 29.4 (active) | 24.2 (active) | 0.785 (inactive) | 1.5 (inactive) | 1.57 | -1.95 (inactive) | -0.399 (inactive) | -1.32
9 | COCCOC(=O)N1C(=O)[C@@]2(c3cc(C#CCC(C(=O)OC)C(=O)OC)ccc31)[C@H](c1ccc(OCCO)cc1)N1[C@H](c3ccccc3)[C@H](c3ccccc3)OC(=O)[C@H]1[C@@H]2C(=O)NC[C@H](O)c1ccccc1 | 0.588 (inactive) | -0.0533 | 3.79 (inactive) | 1.54 (inactive) | 1.69 (inactive) | 1.17 (inactive) | 0.22 | 1.53 (inactive) | 1.26 (inactive) | 1.17
10 | O=C(CS)NCCCCCNC(=O)[C@H]1C[C@H]2C(=O)N[C@@H](Cc3ccccc3)C(=O)N2[C@H]1c1cccc(OCCO)c1 | 1.77 (inactive) | 0.373 | 3.03 (inactive) | 0.724 (inactive) | -2 (inactive) | 0.425 (inactive) | 0.9 | 1.69 (inactive) | 1.34 (inactive) | 0.687
11 | NC(=O)[C@@]1(CCS(=O)(=O)c2ccccc2)N=C(c2ccc(OCCCO)cc2)O[C@H]1c1ccccc1 | 1.24 (inactive) | 0.254 | 19.7 (active) | 2.48 (inactive) | 1.4 (inactive) | -0.898 (inactive) | 2.09 | -3.88 (inactive) | -1.85 (inactive) | -1.61
12 | CCCC[C@@H]1C[C@H]1[C@@H](NC(=O)c1ccco1)c1ccccc1 | -2.76 (inactive) | -0.168 | 4.64 (inactive) | 1.16 (inactive) | 0.747 (inactive) | 0.545 (inactive) | -0.446 | -1.42 (inactive) | -2.53 (inactive) | 0.195
13 | CCCC[C@@H]1C[C@H]1[C@@H](NC(=O)c1ccccc1)c1ccccc1 | -1.39 (inactive) | 1.43 | 0.713 (inactive) | 0.803 (inactive) | 0.13 (inactive) | 0.888 (inactive) | -0.943 | -0.289 (inactive) | -1.21 (inactive) | 1.98
14 | CC(C)C[C@@H]1NC(=O)[C@@H]2C[C@H](C(=O)NCCCCN(C)C)[C@H](c3ccc(O)cc3)N2C1=O | -0.0654 (inactive) | -0.0655 | -0.202 (inactive) | -0.241 (inactive) | -0.689 (inactive) | -0.189 (inactive) | 0.0488 | -0.298 (inactive) | 0.167 (inactive) | 0.21
15 | COC(=O)[C@@]1(Cc2ccc(OC)cc2)[C@H]2c3cc(C(=O)N(C)C)n(CCSCCO)c3C[C@H]2CN1C(=O)c1ccccc1 | -0.641 (inactive) | 0.0391 | 2.02 (inactive) | 0.0187 (inactive) | 0.453 (inactive) | 0.641 (inactive) | -0.368 | 0.393 (inactive) | 0.978 (inactive) | -0.24
16 | C=C(C(=O)CC[C@@H](OC(=O)c1cccnc1)c1ccc(OCCO)cc1)C(C)C | -1.07 (inactive) | 0.0043 | 3.66 (inactive) | 2.48 (inactive) | -6.06 (inactive) | 0.822 (inactive) | -0.917 | -4.23 (inactive) | -1.19 (inactive) | -1.6
17 | O=C1C[C@@](C(=O)O)(c2ccc([N+](=O)[O-])cc2)[C@@H](c2ccc(CO)cc2I)N1C1CCCCC1 | 1.52 (inactive) | 0.208 | 17.5 (active) | 2.77 (inactive) | 3.02 (inactive) | 0.202 (inactive) | 1.84 | 1.46 (inactive) | -2.82 (inactive) | -1.78
18 | Cc1ccc(S[C@]2(C(=O)NCC(F)(F)F)CC(=O)N(C3Cc4ccccc4C3)[C@@H]2c2ccc(CO)cc2I)cc1 | 1.1 (inactive) | 0.0013 | 6.63 (inactive) | 1.29 (inactive) | 0.577 (inactive) | 0.526 (inactive) | -0.204 | 0.994 (inactive) | -1.56 (inactive) | 1.06
19 | CC(C)(C)OC(=O)CC[C@@]1(C(=O)N2CCOCC2)N=C(c2ccc(OCCCO)cc2)O[C@@H]1c1ccccc1N=[N+]=[N-] | 1.96 (inactive) | 0.394 | 30.9 (active) | 28.1 (active) | 1.09 (inactive) | 7.36 (inactive) | -0.242 | -3.49 (inactive) | 0.71 (inactive) | -2.04
20 | CC(C)[Si]1(C(C)C)O[C@@H](c2ccccc2)c2cc(-c3ccc(-c4ccc(Cl)c(Cl)c4)o3)nc(CCc3ccccc3)c21 | -0.792 (inactive) | -0.0428 | 3.36 (inactive) | 0.652 (inactive) | -0.443 (inactive) | -0.0811 (inactive) | -0.507 | 0.903 (inactive) | 0.928 (inactive) | 0.44
21 | O=C1OCCC/C=C\[C@H]2OC34C=CCN(Cn5nnc6ccccc65)C(=O)[C@H]3N(CCCO)C(=O)[C@@H]4C12 (stereo not given in full) | 0.0048 (inactive) | 0.123 | 1.16 (inactive) | 0.614 (inactive) | -0.443 (inactive) | 0.261 (inactive) | 1.16 | 0.821 (inactive) | 0.689 (inactive) | 2.02
22 | C#C[C@H](O[Si](C#CCCCCCC)(C(C)C)C(C)C)c1ccccc1 | 0.79 (inactive) | -0.468 | 0.486 (inactive) | -0.227 (inactive) | -0.177 (inactive) | 0.433 (inactive) | 0.482 | -1.09 (inactive) | -0.782 (inactive) | -1.97
23 | C=CCC(OC(C)=O)[C@@H]1[C@@H](N(Cc2ccc(-c3cccc(C(F)(F)F)c3)o2)C(=O)Cc2ccc(OC)cc2)c2cc(OCCCO)ccc2N1C(=O)Cc1ccc(OC)cc1 (stereo not given in full) | 1.12 (inactive) | -0.0547 | 1.66 (inactive) | -0.139 (inactive) | 0.777 (inactive) | -0.176 (inactive) | 1.37 | -2.27 (inactive) | -1.82 (inactive) | -1.89
24 | Cc1ccc(C(C)CC(O)C2C=CC3C(=O)NC(=O)C3N2Nc2ccccn2)o1 (stereo not given) | 0.488 (inactive) | -0.154 | 0.494 (inactive) | 0.481 (inactive) | -0.284 (inactive) | 0.606 (inactive) | -0.439 | 0.36 (inactive) | -2.17 (inactive) | -1.52
25 | CN(C)CCCN1C(=O)[C@@]2(c3ccc([N+](=O)[O-])cc3)CC(=O)N(C3CCCCC3)[C@@H]2c2ccc(CO)cc21 | 0.493 (inactive) | 0.412 | -0.275 (inactive) | -0.249 (inactive) | -1.12 (inactive) | -1.73 (inactive) | 0.759 | -0.209 (inactive) | 0.632 (inactive) | 0.56
26 | O=C1C2C=CC(C(O)c3cccc4ccccc34)N(n3cnnc3)C2C(=O)N1Cc1ccccc1 (stereo not given) | -1.53 (inactive) | 1.69 | -0.0851 (inactive) | 0.327 (inactive) | 0.282 (inactive) | 0.339 (inactive) | -0.711 | -0.154 (inactive) | 0.0285 (inactive) | -0.879
